High-throughput results (PubChem BioAssay)
Tau fluor cs = Counterscreen qHTS for Inhibitors of Tau Fibril Formation, Fluorescence Polarization; Potency, µM (doses to about 57.7 µM), inactives show top-dose activity change, negative = decrease; tau K18 P301L Alexa594 fluorescence, heparin fibrillization; 280,000 tested, 0.93% active; AID 1463, 2008; also: potency is read from the fitted curve at half-maximal effect; % is scaled to controls: 0 for no effect and ±100 for the full control effect; nearly all actives have a fitted effect of over 55% in size
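Human tau K18 P301L (15 uM unlabeled, 0.24 uM Alexa 594-labeled) in 100 mM sodium acetate pH 7 with 20 uM heparin, 6 hr at 37 C. ThT 30 uM added, 1 hr ambient; Alexa 594 FP and total fluorescence read at 555/632 nm.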
KDM4E inh = qHTS Assay for Inhibitors of Human Jumonji Domain Containing 2E (JMJD2E); Lysine-specific demethylase 4E (Homo sapiens), B2RXH2; JMJD2E catalytic domain, FDH-coupled NADH fluorescence (FDH is formaldehyde dehydrogenase); Potency, µM (top dose mostly 57.1 µM), without a hit: top-dose activity change, negative = inhibition, actives largely listed as inhibitors; 230,000 tested, 1.6% active; AID 2147, 2009; active = well fitted inhibition curve with a large enough effect, not every such curve was filed as active; inconclusive = small, poorly fitted or top-dose-only effect, or another doubt; inactive = no such curve, though single readings can be large or run the other way;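 also: potency is read from the fitted curve at half-maximal effect; 0% = wells with enzyme and -100% = buffer wells without enzyme; nearly all actives have a fitted effect of over 50% in size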
Target sequence (B2RXH2 1-337 limits assumed): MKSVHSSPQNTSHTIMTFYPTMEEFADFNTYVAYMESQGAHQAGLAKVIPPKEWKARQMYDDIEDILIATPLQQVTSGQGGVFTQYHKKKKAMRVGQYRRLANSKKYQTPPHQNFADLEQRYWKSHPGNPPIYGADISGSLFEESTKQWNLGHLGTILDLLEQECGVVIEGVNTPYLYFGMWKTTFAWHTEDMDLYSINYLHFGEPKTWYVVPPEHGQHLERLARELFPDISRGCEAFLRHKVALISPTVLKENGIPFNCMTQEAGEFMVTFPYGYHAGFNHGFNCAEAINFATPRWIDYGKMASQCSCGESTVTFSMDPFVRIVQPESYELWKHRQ
Lamin A splicing = qHTS Assay for Modulators of Lamin A Splicing | HeLa LMNA splicing GFP/RFP minigene ratio, 48 h | Potency, µM (top dose mostly 46.1 µM), without a hit: at the highest dose ratio change, negative = inhibition, most hits filed as inhibitors | 200,000 tested, 0.01% active | AID 1487, 2009; active = well fitted inhibition curve with a large enough effect in the signal ratio, with a control signal flat, not every such curve was filed as active; inconclusive = small, poorly fitted or top-dose-only effect, or effect the other way, or a change in a side signal; the % refers to the signal ratio; also: potency is read from the fitted curve at half-maximal effect; % is scaled to controls: 0 for no effect and ±100 for the full control effect
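S3 HeLa stable clones carrying a lamin A-EGFP splicing minigene plus DsRed2 were seeded at 600 cells/well in Opti-MEM with 2% FBS, pin-dosed and incubated 48 h at 37°C. Acumen cytometry (488 nm) gave the GFP/RFP total-intensity ratio.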
CBFb RUNX1 block = qHTS Assay for Compounds Blocking the Interaction Between CBF-beta and RUNX1 for the Treatment of Acute Myeloid Leukemia | Runt-related transcription factor 1 (Homo sapiens) + Core-binding factor subunit beta … | 230,000 tested, under 10 active | AlphaScreen CBFb-His/RUNX1-biotin binding, biochemical | Potency, µM (titrated, usually from 59.8 µM), for inactives: at the top dose activity, negative = inhibition, usual class: inhibitors; also: % of control where 0% means no effect
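His-tagged CBF-beta and biotinylated RUNX1 (30 nM each) were premixed 20 min at room temperature, exposed to compound for 15 min, then given nickel-chelate and streptavidin AlphaScreen beads (50 ng each). After 90 min, AlphaScreen signal was read.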
Tau fibril FP = qHTS for Inhibitors of Tau Fibril Formation, Fluorescence Polarization. AID 1468, 2008. 280,000 tested, 0.39% active. K18 P301L tau heparin fibrillization, Alexa594 FP, 6 h. Potency, µM (doses to about 57.7 µM), for inactives: at the highest dose activity, negative = inhibition, actives largely listed as inhibitors; also: potency is read from the fitted curve at half-maximal effect; % is scaled to controls: 0 for no effect and ±100 for the full control effect; nearly all actives have a fitted effect of over 55% in size
Target sequence (P10636 561-689 P618L limits assumed): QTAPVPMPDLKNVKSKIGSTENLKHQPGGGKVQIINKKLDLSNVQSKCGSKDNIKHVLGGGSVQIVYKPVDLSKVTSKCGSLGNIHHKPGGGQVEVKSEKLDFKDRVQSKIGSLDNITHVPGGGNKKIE
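Human K18 P301L fragment (15 uM unlabeled plus 0.24 uM Alexa 594-labeled) in 100 mM sodium acetate pH 7 with compound, aggregation induced by 20 uM heparin for 6 hr at 37 C. ThT (30 uM) added for 1 hr, then Alexa 594 FP read.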
Tau fibril ThT = qHTS for Inhibitors of Tau Fibril Formation, Thioflavin T Binding. Microtubule-associated protein tau (Homo sapiens), P10636. recombinant tau K18 P301L (four-repeat tau fragment), heparin-induced fibrillization, ThT fluorescence. Potency, µM (doses to about 57.4 µM), without a hit: at the highest dose activity, negative = inhibition, actives largely listed as inhibitors. 270,000 tested, 2.1% active; also: potency is read from the fitted curve at half-maximal effect; % is scaled to controls: 0 for no effect and ±100 for the full control effect; nearly all actives have a fitted effect of over 55% in size
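Recombinant human tau K18 fragment […] carrying P301L, 15 uM unlabeled plus 0.24 uM Alexa 594-labeled, was fibrillized with 20 uM heparin in 100 mM sodium acetate pH 7 for 6 hr at 37 C; 30 uM ThT fluorescence read after 1 hr.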
* hit, by the source's call; ? = inconclusive; · = not tested or not shown; [ ] = dose if it differs, or a comment. Compounds with a hit are over-represented: about 3.2% of the library has one in this group of screens. Unless noted, calls follow the shape of the dose curve; as a rule, active = well fitted curve in the direction sought with a large enough effect; inconclusive = small, poorly fitted or top-dose-only effect, or another doubt; inactive = no such curve, though single readings can be large; an effect the other way counts as inactive or inconclusive.

SMILES	Tau fluor cs	KDM4E inh	Lamin A splicing	CBFb RUNX1 block	Tau fibril FP	Tau fibril ThT
C/C(=N\Nc1ccc(C(=O)c2c(C)cc3ccccn23)cc1[N+](=O)[O-])c1ccc(O)cc1	?	3%	·	-8%	?	?
NS(=O)(=O)c1ccc(NN=C2CCN(Cc3ccccc3)CC2)c([N+](=O)[O-])c1	-27%	2%	·	4%	12%	25µM*
O=C1C(Nc2ccc(O)cc2)=C/C(=N/S(=O)(=O)c2cccs2)c2ccccc21	13µM*[quencher]	25%	?	·	?	13µM*
Nc1ccc(S(=O)(=O)Nc2cccc3cccnc23)cc1	·	·	·	1%	·	·
CCOCCCNC(=O)Cn1ncc2c([nH]c3ccc(C)cc32)c1=O	-2%	·	9%[46 µM]	·	-4%	-1%
Cc1ccc(C(=O)NC(C#N)=C(Cl)Cl)cc1	-10%	-24%	?	-6%	?	25µM*
COc1ccc(/C=C/C(=O)Nc2sc(C)c(C)c2C(=O)O)cc1	?	·	·	·	-1%	2.2µM*
CC(C)Oc1ccc(-c2nc3c(C#N)c[nH]n3c2NC2CCCCC2)cc1	-5%	·	·	·	?	-9%
COCc1cc(=O)n2[nH]c(-c3ccsc3-n3c(C)ccc3C)cc2n1	?	?	8%	·	?	22µM*
CCn1c(C)c(/C=N/Nc2nc3ccccc3s2)c2ccccc21	7.1µM*[quencher]	?	?	?	1%	7.1µM*
CCSC1=N/C(=C\c2ccc(-c3ccccc3[N+](=O)[O-])o2)C(=O)S1	?	?	1%[0.0737 µM]	?	?	5µM*
CCOc1ccc(NC(=O)c2c(NCc3ccc(C)o3)sc3c2CCCCC3)cc1	-23%	·	-8%[46 µM]	·	?	22µM*
Cc1ccccc1NC(=O)/C(C#N)=C\c1cc(C)n(-c2ccc(C(=O)O)cc2)c1C	-5%	20µM*	·	-24%	10%	·
Cc1cc(Nc2cccc(Cl)c2)nc2ccc(NC(=O)c3cncc(Br)c3)cc12	6.3µM*[quencher]	·	?	·	-11%	?
CCC1CN(C(=O)NCc2ccc(C)cc2)c2ccccc2O1 (stereo unspecified)	16µM*[quencher]	·	-13%[46 µM]	·	?	?
Cc1ccc([N+](=O)[O-])cc1S(=O)(=O)NCCc1c(C)[nH]c2ccccc12	?	2%	-11%	-3%	19%	?
CC(=O)c1cc(-c2ccccc2)n(CCC(=O)NCc2ccc(C)cc2)c1C	-5%	·	-6%[46 µM]	·	5%	-7%
CCCOP(=O)(c1ccc(N(C)C)cc1)C(O)c1ccncc1 (stereo unspecified)	-2%	18µM*	6%	4%	-5%	-10%
Cc1ccc(C2C(/C=C3/SC(=S)NC3=O)=C(c3cccs3)Oc3ccccc32)cc1 (stereo unspecified)	?	-8%	1%	?	-6%	13µM*
CC(=O)N(C)C1=C(O)c2ccccc2C(=O)C1=O	-21%	-9%	7%	4%	?	28µM*
CCn1c2ccccc2c2cc(NC(=O)c3ccco3)ccc21	25µM*[quencher]	4%	?	-1%	17%	?
COc1ccc2c(c1)Cc1sc(NC(=O)c3cccs3)nc1-2	?	11µM*	?	-15%	?	13µM*
Cc1ccc(-c2nn(C)c(=O)c3ccccc23)cc1CO	-4%	-2%	-13%	11%	-2%	-10%
CCCCC/C=C\C/C=C\C/C=C\C/C=C\CCCCCC(=O)NCC(=O)O	-1%	-1%	·	14%	3%	-2%
O=C(c1ccco1)[C@@H]1[C@@H]2C(=O)N(c3ccccc3)C(=O)[C@@H]2C2c3ccccc3C=CN21 (stereo partly specified)	-29%	?	12%	-6%	?	25µM*
SMILES	Tau fluor cs	KDM4E inh	Lamin A splicing	CBFb RUNX1 block	Tau fibril FP	Tau fibril ThT
CCCCOc1ccc(C(=O)Nc2ccc(N3CCN(C(C)=O)CC3)cc2)cc1	-23%	16%	6%	-8%	?	?
O=C(O)c1ccc(N/N=C/C=C/c2ccccc2[N+](=O)[O-])cc1	-26%	3%	?	-8%	12%	13µM*
O=c1/c(=C/c2ccccn2)sc2nc3ccccc3n12	-16%	-7%	?	3%	?	?
COc1ccc(NS(=O)(=O)c2ccc3[nH]c4c(c3c2)CCCC4)cc1OC	16µM*[quencher]	·	-23%[46 µM]	·	7%	?
CC(C)C[C@H](NC(=O)[C@H](Cc1ccccc1)NC(=O)CNC(=O)[C@H](CCC(=O)O)NC(=O)[C@H](CCCNC(=N)N)NC(=O)[C@H](C)NC(=O)[C@H](C)NC(=O)[C@@H](N)CC(=O)O)C(=O)N[C@@H](CC(=O)O)C(=O)N[C@H](C(=O)N[C@@H](CC(C)C)C(=O)N[C@H](C(=O)N[C@H](C(=O)N[C@@H](CC(C)C)C(=O)N[C@@H](Cc1cnc[nH]1)C(=O)N[C@@H](CCCNC(=N)N)C(=O)N[C@@H](C)C(=O)NCC(=O)N[C@@H](C)C(=O)N[C@@H](CCCNC(=N)N)C(=O)O)C(C)C)C(C)C)[C@@H](C)O	·	·	·	-1%	·	·
CC1CCN(C(c2ccc(F)cc2)c2sc3nc(-c4ccco4)nn3c2O)CC1 (stereo unspecified)	-8%	·	6%[46 µM]	·	-4%	-2%
CC1(C)CC(=O)C(C=Nc2ccc(C(=O)c3ccccc3)cc2N=CC2=C(O)CC(C)(C)CC2=O)=C(O)C1	-6%	20µM*	?	-25%	-3%	?
C=C1c2ccccc2O[C@H](C(=O)OCC)[C@@H]1CCC(C)C (tested in a mixture with another compound)	-22%[81.3 µM]	·	·	2%[89.1 µM]	5%[81.3 µM]	?
O=C(OC1CCN(c2ncc(C(F)(F)F)cc2Cl)CC1)c1ccc(Cl)cc1	-7%	?	8%	4%	-3%	-19%
Cc1ccc(S(=O)(=O)N[C@H]2COC(=O)C/C=C\[C@H](C)[C@@H](NS(=O)(=O)c3ccc(C)cc3)COC(=O)C/C=C\[C@@H]2C)cc1	-11%[11.6 µM]	·	·	14%[13.1 µM]	-2%[11.6 µM]	-8%[11.5 µM]
Nc1cccc(Nc2ccccc2)c1	?	?	?	?	6%	?
COc1ccc(-c2cn3cc([N+](=O)[O-])ccc3n2)cc1OC	-22%	-15%	8%[9.22 µM]	-11%	7%	4.5µM*
Cc1ccc(NC(=O)CCSc2nc(-c3ccco3)cc(C(F)(F)F)n2)cc1F	-28%	·	·	·	?	12%
